# OPRM1-OPRD1 ag – agonists of human mu-delta opioid receptor heterodimerization. P35372+P41143. cells, OPRM1-OPRD1 heterodimerization, luminescence. activation, % at 9.3 µM. 0.3% of 340,000 active. AID 504326; in the data active = activation above about 18%;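 note: 0% = vehicle-treated cells and 100% = reference agonist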
# MOR-DOR inv ag – inverse agonists of human mu-delta opioid receptor heterodimerization; P35372+P41143; inhibition, % at 9.3 µM; AID 504357; 0.21% of 340,000 active; cell-based MOR-DOR heterodimer luminescence, inverse agonism; in the data active = inhibition above about 22%, passing the limit was not always enough;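 note: 0% = cells with DMSO and 100% = wells without cells with DMSO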
# HTR5A ag ctr – counter-screen for OPRM1-OPRD1 agonists: human HTR5A agonism | 0.61% of 340,000 active | HTR5A agonist assay, luminescence, cell-based | P47898 | activation, % at 9.3 µM; in the data active = activation mostly above about 9.5%, no sharp cut-off; inactive = mostly below about 7.6%;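 note: 0% = cells with vehicle only and 100% = reference agonist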
# Target sequence (P47898 whole entry, looked up): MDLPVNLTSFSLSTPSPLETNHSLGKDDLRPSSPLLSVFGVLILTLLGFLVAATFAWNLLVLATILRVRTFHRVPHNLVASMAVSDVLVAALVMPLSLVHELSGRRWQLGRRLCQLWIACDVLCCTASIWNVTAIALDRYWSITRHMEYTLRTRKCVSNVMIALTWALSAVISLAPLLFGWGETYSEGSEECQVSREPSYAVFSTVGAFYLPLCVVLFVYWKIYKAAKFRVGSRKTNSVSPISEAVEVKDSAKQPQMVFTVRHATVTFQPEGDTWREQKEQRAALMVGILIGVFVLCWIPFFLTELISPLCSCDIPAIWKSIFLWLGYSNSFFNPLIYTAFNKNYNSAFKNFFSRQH
# HTR5A inv ag – inverse agonist of human HTR5A in OPRM1-OPRD1 counter-screen. P47898. HTR5A cell line, luminescence, inverse agonism. inhibition, % at 9.3 µM. 0.083% of 340,000 active. AID 504634; in the data active = inhibition mostly above about 23%, no sharp cut-off; inactive = mostly below about 18%;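 note: 0% = cells with DMSO and 100% = no-cell wells with DMSO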
# The depositor's hits bear a star. Only some compounds are listed: those with a hit (about 1.1% of all), similar ones and a draw of the others.
SMILES,OPRM1-OPRD1 ag,MOR-DOR inv ag,HTR5A ag ctr,HTR5A inv ag
CC(=O)Nc1ccc(N2C(=O)CC(Sc3nc(C)cc(C)n3)C2=O)cc1 (stereo not given),-2,11,7,-26
CCCC(=O)Nc1ccc2c(c1)nc(CN1CCN(C(=O)OCC)CC1)n2CC,-2,11,9.8*,-34
COc1cccc(CN(C)C(=O)c2ccccc2SCC(=O)N2CCCC2)c1,-4,19,-2,4
Cc1onc(-c2ccccc2Cl)c1C(=O)OCC(=O)N1CCCCC1,-2,9,-1,4
C[C@]12CCC[C@H](O1)[C@H]([C@@H](O)c1ccccc1)O2,4,-25,11,12
O=C(c1ccc(NC2=NC3CS(=O)(=O)CC3S2)cc1)N1CCN(c2ccc([N+](=O)[O-])cc2)CC1 (stereo not given),-4,19,-2,1
O=C(c1ccc2c(=O)n(C3CCCC3)c(=S)[nH]c2c1)N1CCN(C2CCCCC2)CC1,-1,6,4,-12
Cc1cc(N2CCOCC2)nc2ccc(NC(=S)N3CCCCC3C)cc12 (stereo not given),3,-22,12*,-33
Oc1ccc(Cl)cc1N=Cc1sc2ccccc2c1Cl,5,-24,3,-8
Cc1ccc(C(=O)O)cc1NC(=S)NC(=O)c1ccc(-c2ccc(Cl)cc2)o1,-2,10,12*,-5
CC(C)(C)C(=O)NC(=S)NNC(=O)c1ccc(-c2ccccc2)cc1,-6,30*,-23,87*
COc1ccccc1CC(=O)N1CCN(S(=O)(=O)c2ccccc2)CC1,-1,5,13*,21
CCOC(=O)c1cc2sc(C)cc2n1CC(=O)N1CCOCC1,0,-1,-4,9
COC(=O)c1ccc(NC(=O)COc2ccc(C3C(C#N)=C(N)Oc4c3ccc3ccccc43)cc2OC)cc1 (stereo not given),1,-6,14*,-31
Cc1ccc(-c2noc(CCC(=O)NCc3ccccc3CN3CCOCC3)n2)cc1,2,-8,14*,15
Oc1ccccc1-c1cc(C(F)(F)C(F)F)[nH]n1,2,-13,11*,-18
O=C(CCCCCn1c(=S)[nH]c2ccc(N3CCOCC3)cc2c1=O)NCc1ccc2c(c1)OCO2,-2,9,12*,-31
Cc1cccn2c(=O)c3cc(S(=O)(=O)c4ccccc4)c(=N)n(Cc4ccco4)c3nc12,2,-11,12*,-30
O=C(c1ccc(Cl)c(S(=O)(=O)NCc2ccco2)c1)N1CCN(c2ccccc2F)CC1,-2,10,13*,-86
CCN(CC)C(=O)[C@H]1CC(CC(=O)NCCN2CCOCC2)C(=O)N2CCc3c([nH]c4ccccc34)[C@]12C (stereo not given in full),-2,9,0,0
Cc1ccc(Cl)cc1N1CCN(C(=O)c2noc(C)c2[N+](=O)[O-])CC1,15,-75,10*,-37
CC1CCN(CCCn2c(=S)[nH]c3c(sc4ccc([N+](=O)[O-])cc43)c2=O)CC1,2,-8,9.7*,-27
COc1ccc(N2CC(O)(c3ccc(C)cc3)[N+]3=C2CCCC3)cc1 (stereo not given),-3,12,13*,-37
COc1ccc(/C=N/n2cnnc2)cc1Oc1nc(Cl)ncc1F,0,1,12*,-30
COc1cccc(-c2n[nH]c(=S)n2Cc2ccco2)c1,1,-6,-2,-1
SMILES,OPRM1-OPRD1 ag,MOR-DOR inv ag,HTR5A ag ctr,HTR5A inv ag
O=C(NNS(=O)(=O)c1ccc(F)cc1)c1ccccc1F,-3,14,12*,-45
CC1(C)C(c2cccs2)=NC(c2ccccc2)N1O (stereo not given),-3,14,5,-14
O=C(CCCCCn1c(=S)[nH]c2ccc(N3CCOCC3)cc2c1=O)NCc1ccc(Cl)cc1,2,-11,13*,-35
COc1ccc(CNC(=O)c2cc(=O)c3cc(C)c(C)cc3o2)cc1,-2,9,10*,-36
N#CCCNS(=O)(=O)c1ccc(C(=O)OCC2CCCCC2)cc1,7,-60,12*,1
COc1cc(/C=C/C(=O)OCC(=O)Nc2cc(C)c(C)cc2[N+](=O)[O-])ccc1O,-2,12,11*,-36
COc1ccc(NC(=S)NCCc2c[nH]c3ccccc23)c(OC)c1,0,-2,6,-17
CCOCc1cc(CN2CCCC(CNC(=O)c3ccco3)C2)ccc1OC (stereo not given),-4,19,5,-16
CCn1c(C)nc2cc(C(=O)NN=C(C)c3ccc(C#N)cc3)ccc21,-2,9,13*,-52
Cc1cc(C)cc(NC(=O)C(Nc2ccccc2)c2ccccc2)c1 (stereo not given),11,-51,12*,-10
CCc1cc2c(C)ccc(C)c2nc1SCC(=O)Nc1cc(C)on1,-1,8,0,14
COc1ccc(NS(=O)(=O)c2cccc(C(=O)NCc3ccccc3CN3CCCC3)c2)cc1,-1,2,12*,-36

# High-throughput results (PubChem)
